Results reported in PubChem BioAssay AID1619 (SRMLSC, 2009).
Out of some 220,000 compounds screened, about 830 (0.38%) were called active.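 The calls were made as follows: active = compound inhibiting the enzyme by more than half at any dose during confirmatory dose-response retesting; inconclusive = strong single-dose inhibitors picked by rank but not retested; inactive = the rest.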 Only a sample is shown. Results with a measured potency or affinity are listed apart.

These compounds were tested against Leucine aminopeptidase (Plasmodium falciparum (isolate 3D7)) (UniProt Q8IL11) (assay: P. falciparum M17LAP inhibitors, primary screen, biochemical, fluorogenic H-Leu-NHMec substrate, 1536-well (AID 1619;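 also: plate controls were full reaction with DMSO carrier for no effect and no enzyme background for full effect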)). Settings: recombinant M17LAP, H-Leu-NHMec fluorogenic kinetic assay; at 30 µM; hits give high values.
Sequence of Leucine aminopeptidase (Plasmodium falciparum (isolate 3D7)) (Q8IL11 whole entry, looked up): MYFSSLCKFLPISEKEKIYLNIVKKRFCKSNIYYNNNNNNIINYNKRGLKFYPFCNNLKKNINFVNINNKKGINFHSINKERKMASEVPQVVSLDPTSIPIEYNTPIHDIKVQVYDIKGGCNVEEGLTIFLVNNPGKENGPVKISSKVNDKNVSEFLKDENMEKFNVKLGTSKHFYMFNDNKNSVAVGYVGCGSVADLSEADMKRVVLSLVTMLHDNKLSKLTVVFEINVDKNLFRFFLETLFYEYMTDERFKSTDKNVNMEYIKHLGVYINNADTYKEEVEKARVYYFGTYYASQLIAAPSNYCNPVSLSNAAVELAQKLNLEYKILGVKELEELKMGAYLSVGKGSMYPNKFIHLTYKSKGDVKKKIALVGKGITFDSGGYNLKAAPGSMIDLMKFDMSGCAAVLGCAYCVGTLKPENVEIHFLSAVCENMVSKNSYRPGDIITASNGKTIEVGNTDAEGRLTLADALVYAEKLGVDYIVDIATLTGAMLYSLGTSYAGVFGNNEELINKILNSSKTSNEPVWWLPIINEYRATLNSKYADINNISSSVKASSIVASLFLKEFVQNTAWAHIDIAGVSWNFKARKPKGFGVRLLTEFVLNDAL
COc1ccccc1-c1nnc(SC(C(=O)c2c[nH]c3ccccc23)c2ccccc2)n1C (stereo not drawn) was tested, and the inhibition was 6.65% (inactive).
With CCCC(=O)NNC(=O)CCC(=O)Nc1ccccc1Cl the inhibition was 6.3% (inactive).
Cc1cc(-c2onc(C)c2C(=O)O)no1 was tested, and the inhibition was -2.33% (inactive).
For CC(C)C1CC(CCN2CCCCC2)(c2ccccc2)CCO1 (stereo not drawn), the inhibition was -6.12% (inactive).
For CC(=O)N1CCc2cc(C(=O)CN3CCN(c4ccccn4)CC3)ccc21, the inhibition was 8.66% (inactive).
In the case of COc1ccc(Cl)cc1-c1nc(SCC(=O)NC(C)C(C)C)n[nH]1 (stereo not drawn), the inhibition was -5.32% (inactive).
For CCc1c(O)nc(SCC(=O)Nc2ccccc2)n(-c2ccccc2)c1=O, the inhibition was -0.62% (inactive).
For CCc1c(O)nc(SCc2ccccc2)n(C(C)CC)c1=O (stereo not drawn), the inhibition was 36.5% (inactive).
In the case of O=C(NCc1ccco1)C1CC(c2ccc(Cl)cc2)=NO1 (stereo not drawn), the inhibition was 2.33% (inactive).
For CC(C)(C)c1cc(C(=O)O)n(Cc2ccc(Cl)cc2Cl)n1, the inhibition was -0.53% (inactive).
O=Nc1c(O)n(Cc2ccc(Cl)cc2Cl)c2ccccc12 was tested, and the inhibition was -0.24% (inactive).
With O=C(COC(=O)C1(c2ccc(Cl)cc2)CCCC1)NCc1ccco1 the inhibition was -0.44% (inactive).
Oc1ccc(/C=N/NC(=S)Nc2cccnc2)cc1 was tested, and the inhibition was 33.2% (inactive).
For Fc1ccc(/C=N/NC(=S)Nc2cccnc2)cc1F, the inhibition was 8.17% (inactive).
For O=C(CSc1nnc(-c2ccc(Cl)cc2)n1Cc1ccco1)NCc1ccc2c(c1)OCO2, the inhibition was 7.75% (inactive).
O=C(N/N=C/c1cccs1)c1cccc2cc[nH]c12 was tested, and the inhibition was 8.58% (inactive).
With C=CCOc1ccc(/C=C2\C(=N)N3N=C(S(=O)(=O)CC)SC3=NC2=O)cc1OC the inhibition was 1.58% (inactive).
With CCS(=O)(=O)C1=NN2C(=N)/C(=C\c3ccc(SCc4ccco4)o3)C(=O)N=C2S1 the inhibition was 33.6% (inactive).
With COc1ccc(/C=C/C(=O)NCC(=O)N2CCC(N(C)CCN3CCOCC3)CC2)cc1OC the inhibition was 0.93% (inactive).
COC(=O)c1sc2nc(CN3CCN(c4ccc(OC)cc4)CC3)[nH]c(=O)c2c1C was tested, and the inhibition was 0.73% (inactive).
In the case of O=C(COC(=O)c1ccccc1NC(=O)C1CC1)c1ccc2c(c1)OCCO2, the inhibition was 12.2% (inactive).
CC(C)C(=O)Nc1ccccc1C(=O)OCC(=O)c1ccc2c(c1)OCCO2 was tested, and the inhibition was 0.77% (inactive).
For O=Cc1ccc(-c2cccc(C(=O)O)c2)o1, the inhibition was 17% (inactive).
O=C1c2ccccc2C(=O)N1CCCc1nc(-c2ccncc2)no1 was tested, and the inhibition was -5.77% (inactive).
CCOC(=O)N1CCN(C(=O)CCN2C(=O)COc3ccc(C)cc32)CC1 was tested, and the inhibition was -3.49% (inactive).
Cc1c(NC(=O)CSc2nc3ccccc3s2)c(=O)n(-c2ccccc2)n1C was tested, and the inhibition was 14.2% (inactive).
For CN1CCC(Oc2ccccc2Sc2ccccc2)CC1, the inhibition was 2.7% (inactive).
Cc1ccc(S(=O)(=O)Nc2ccccc2C(=O)Nc2ccc(S(=O)(=O)Nc3nccc(C)n3)cc2)cc1 was tested, and the inhibition was -17.2% (inactive).
In the case of Cc1cccc(C)c1NC(=O)CSc1nnc(C)c(=O)[nH]1, the inhibition was 15.2% (inactive).
Cc1nnc(SCC(=O)Nc2ccccc2)[nH]c1=O was tested, and the inhibition was 41.7% (inactive).
For Cc1nnc(SCC(=O)Nc2ccc3c(c2)OCO3)[nH]c1=O, the inhibition was 6.76% (inactive).
In the case of CC(=O)Nc1ccc(NC(=O)CSc2nnc(C)c(=O)[nH]2)cc1, the inhibition was 5.47% (inactive).
For O=c1c2ccccc2nnn1Cc1ccc2ccccc2c1, the inhibition was -5.34% (inactive).
For COc1ccc(-n2c(SC(CN3CCCCC3)CN3CCCC3=O)nc3ccccc3c2=O)cc1 (stereo not drawn), the inhibition was 0.58% (inactive).
In the case of CCOC(=O)C1=C(O)/C(=C/c2ccc(OCC(=O)O)c(OCC)c2)SC1=Nc1ccccc1, the inhibition was 43.5% (inactive).
For CCOC(=O)C1=C(O)/C(=C/c2ccc(OCC(=O)O)c(OC)c2)SC1=Nc1ccc(OC)cc1, the inhibition was 41.7% (inactive).
CCOC(=O)C1=C(O)/C(=C/c2ccc(OCC(=O)O)c(OC)c2)SC1=Nc1ccc(OCC)cc1 was tested, and the inhibition was 38.5% (inactive).
With CCOc1cc(C=C2C(=O)c3ccccc3C2=O)ccc1OCC(=O)Nc1ccc(C)cc1 the inhibition was 6.24% (inactive).
Cc1ccc(C(=O)Nc2nc3ccc(S(C)(=O)=O)cc3s2)o1 was tested, and the inhibition was 48.6% (inactive).
In the case of CCOc1cc(S(=O)(=O)NC2CCCCCC2)ccc1F, the inhibition was 4.34% (inactive).
For Cc1nc(CSc2nnc(Nc3cccc(C)c3C)s2)cs1, the inhibition was 22.7% (inactive).
In the case of O=C1CCCCC1Sc1nnc(Nc2ccccc2)s1 (stereo not drawn), the inhibition was 16.7% (inactive).
For CCc1ccc(Nc2nnc(SCC(=O)N(C)C3CCS(=O)(=O)C3)s2)cc1 (stereo not drawn), the inhibition was 6.41% (inactive).
Cc1ccc(Nc2nnc(SCC(=O)NC3CCS(=O)(=O)C3)s2)c(C)c1 (stereo not drawn) was tested, and the inhibition was 9.77% (inactive).
In the case of Cc1cccc(Nc2nnc(SCC(=O)N(C)C3CCS(=O)(=O)C3)s2)c1C (stereo not drawn), the inhibition was 35% (inactive).
In the case of Cc1cccc(Nc2nnc(SCC3CCCCO3)s2)c1C (stereo not drawn), the inhibition was 13.4% (inactive).
Cc1cccc(Nc2nc3ccccc3s2)c1C was tested, and the inhibition was 0.94% (inactive).
Cc1ccc(Nc2nnc(SCC(=O)c3ccc(Br)s3)s2)c(C)c1 was tested, and the inhibition was 27.2% (inactive).
In the case of CCSc1ccc2cc(OC)ccc2[n+]1CC, the inhibition was 2.2% (inactive).
In the case of Cc1ccc(NC(=O)CNCc2ccccc2)cc1Br, the inhibition was 1.6% (inactive).
With CCC(C)(C)n1nnnc1CN1CCN(C(c2ccccc2)c2ccccc2)CC1 the inhibition was 7.37% (inactive).
O=C1CSC2(CCCCC2)N1CCO was tested, and the inhibition was 15.1% (inactive).
O=S1(=O)CCC(NC(=S)NC2CCS(=O)(=O)C2)C1 (stereo not drawn) was tested, and the inhibition was 1.24% (inactive).
With CCOCCCNC(=S)N1C2CCC1CC(NC(=O)NC13CC4CC(CC(C4)C1)C3)C2 (stereo not drawn) the inhibition was 2.02% (inactive).
In the case of C=CC(=O)N=c1sc2ccccc2n1-c1ccccc1, the inhibition was -2.28% (inactive).
For c1ccc(-c2ccccc2OCCCN2CCCCCC2)cc1, the inhibition was -1.36% (inactive).
In the case of Cc1cccc(NS(=O)(=O)c2cnc[nH]2)c1, the inhibition was -0.29% (inactive).
In the case of CCCCN=C(C)C1=C(O)CSC1=O, the inhibition was 12.4% (inactive).
In the case of CC(C)c1ccc(Nc2nnc(SC3CCOC3=O)s2)cc1 (stereo not drawn), the inhibition was 32.8% (inactive).
Cc1ccc(Nc2nnc(SCC3CCCCO3)s2)cc1 (stereo not drawn) was tested, and the inhibition was 13.8% (inactive).
With Cc1cc(C)n(-c2ccc(C(=O)Nc3nnc(C4CC4)s3)cc2)n1 the inhibition was 4.37% (inactive).
COc1ccc(OC)c(NC(=O)c2ccc(CSc3nnc(C)s3)cc2)c1 was tested, and the inhibition was -1.27% (inactive).
For N/C(=N\OC(=O)COc1ccc(Br)cc1Cl)c1ccccn1, the inhibition was -6.93% (inactive).
For O=C1C(C2=NC(c3ccccn3)C3C(=O)N(c4ccc(OC(F)(F)F)cc4)C(=O)C23)=C(O)c2ccccc21 (stereo not drawn), the inhibition was -6.84% (inactive).
In the case of O=C1C(C2=NC(c3ccccn3)C3C(=O)N(c4ccc(Cl)cc4Cl)C(=O)C23)=C(O)c2ccccc21 (stereo not drawn), the inhibition was 3.81% (inactive).
With O=C(C1=NN(c2ccccc2)C2C(=O)N(c3ccc(Cl)cc3)C(=O)C12)c1ccccc1 (stereo not drawn) the inhibition was 4.99% (inactive).
For O=C1C(C2=NC(c3ccccn3)C3C(=O)N(c4ccccc4)C(=O)C23)=C(O)c2ccccc21 (stereo not drawn), the inhibition was -11% (inactive).
In the case of O=C(NNC(=O)c1cccc2ccccc12)c1ccc(-c2ccccc2)cc1, the inhibition was -1.51% (inactive).
In the case of CCCCOC(=O)c1ccc(NC(=O)C(=O)NCCN(C)C)cc1, the inhibition was 4.81% (inactive).
In the case of Cn1cnc([N+](=O)[O-])c1Oc1cccc(O)c1, the inhibition was -5.34% (inactive).
In the case of O=C(CSc1nc2ccccc2s1)Nn1cnnc1, the inhibition was 6.17% (inactive).
For Cc1noc(NS(=O)(=O)c2ccc(NC(=O)CSc3nc4ccccc4[nH]3)cc2)c1C, the inhibition was -54.8% (inactive).
Cc1cc(C)nc(SCC(=O)Nc2ccc(S(=O)(=O)Nc3ncccn3)cc2)n1 was tested, and the inhibition was 0.08% (inactive).
In the case of Cc1cc(C)nc(NC(=O)CSc2nc3ccccc3s2)n1, the inhibition was -0.55% (inactive).
With Cc1cc(NS(=O)(=O)c2ccc(NC(=O)Nc3cccc(Cl)c3)cc2)no1 the inhibition was 41% (inactive).
O=C(CSc1ccccc1)Nc1ccc(S(=O)(=O)Nc2ncccn2)cc1 was tested, and the inhibition was 4.72% (inactive).
For Cc1cc(NS(=O)(=O)c2ccc(NC(=O)Nc3ccccc3)cc2)no1, the inhibition was 53.6% (inactive).
Cc1noc(NS(=O)(=O)c2ccc(NC(=O)CSc3ncccn3)cc2)c1C was tested, and the inhibition was -8.95% (inactive).
In the case of Cc1nn(-c2ccccc2)c(Cl)c1/C=C(\C#N)C(=O)NC(C)C, the inhibition was 0.39% (inactive).
In the case of COCc1cc(C)nc(N/N=C/c2ccc(Cl)c(Cl)c2)c1C#N, the inhibition was -7.61% (inactive).
With O=[N+]([O-])c1ccc(Nc2c3ccccc3nc3ccccc23)cc1 the inhibition was -29.4% (inactive).
Cc1ccc(NC(=O)CN2C(=O)N/C(=C\c3cccnc3)C2=O)cc1 was tested, and the inhibition was 2.33% (inactive).
In the case of Cc1ccc(Cn2c(SCc3cccnc3)nc3c2c(=O)n(C)c(=O)n3C)cc1, the inhibition was 5.09% (inactive).
With CC(=O)Nc1ccc(NC(=O)CN(c2cccc(C)c2)S(C)(=O)=O)cc1 the inhibition was 1.19% (inactive).
CCc1cccc(NC(=O)CCc2nc(-c3cccs3)no2)c1 was tested, and the inhibition was 17.6% (inactive).
CCNC(=S)Nc1ccc(Cl)c([N+](=O)[O-])c1 was tested, and the inhibition was -6.59% (inactive).
In the case of NC(=O)CC(NC(=O)Cc1ccc(Br)cc1)c1ccc(NCc2ccc(F)c(F)c2)c([N+](=O)[O-])c1 (stereo not drawn), the inhibition was -2.21% (inactive).
With Cc1noc(NS(=O)(=O)c2ccc(NC(=O)CSc3n[nH]c(-c4ccccc4)n3)cc2)c1C the inhibition was -60.9% (inactive).
For Cc1noc(NS(=O)(=O)c2ccc(N/C=C/C(=O)c3ccc4c(c3)OCO4)cc2)c1C, the inhibition was 36.4% (inactive).
With Cc1cc(C)c(C(=O)Nc2ccc(S(=O)(=O)Nc3onc(C)c3C)cc2)c(C)c1 the inhibition was -10.6% (inactive).
Cc1cc(C(=O)Nc2ccc(S(=O)(=O)Nc3onc(C)c3C)cc2)c(C)o1 was tested, and the inhibition was -21.9% (inactive).
For Cc1noc(NS(=O)(=O)c2ccc(N/C=C/C(=O)c3ccc(F)cc3)cc2)c1C, the inhibition was 20.6% (inactive).
Cc1cc(C)nc(SCC(=O)Nc2ccc(S(=O)(=O)Nc3onc(C)c3C)cc2)n1 was tested, and the inhibition was -13.9% (inactive).
